“And” between values parts separate entries of the source, which are not always exact repeats. Equal entries are not always repeated. Inconclusive results are not listed. The source made the active and inactive calls. Unless noted, calls follow the shape of the dose curve; as a rule, active = well fitted curve in the direction sought with a large enough effect; inconclusive = small, poorly fitted or top-dose-only effect, or another doubt; inactive = no such curve, though single readings can be large; an effect the other way counts as inactive or inconclusive.
What was measured:
[1] = molecular target: Glucocorticoid receptor (Homo sapiens) (UniProt P04150); test: GR-GFP Redistribution (AID 450;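 active = compounds whose dose series gives a full or clear partial fitted curve of increased nuclear translocation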; also: potency is read from the fitted curve at half-maximal effect); conditions: U2OS GR-GFP nuclear translocation, laser cytometry, 2 h
[2] = molecular target: Glucocorticoid receptor (Homo sapiens) (UniProt P04150); test: GR-EFC Redistribution (AID 451; calls by dose curve; also: potency is read from the fitted curve at half-maximal effect); conditions: CHO-K1 GR-EFC translocation, beta-gal luminescence, 2 h
Summary of the method: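 CHO-K1 cells stably expressing nuclear-localized β-gal enzyme acceptor and GR fused C-terminally to the enzyme donor fragment; ligand-driven nuclear translocation restores β-gal by complementation. Compounds titrated up to 46 uM final, 2 h at 37 °C; luminescence read.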

[3] = molecular target: Mitogen-activated protein kinase 10 (Mus musculus) (UniProt Q61831); test: JNK3 AlphaScreen Assay (AID 530; active = well fitted curve in either direction with a large enough effect, not every such curve was filed as active;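 also: kinase came from lysate of stimulated human HepG2 cells; signal reports phosphorylation of biotinylated GST-cJun 1-79 at Ser73 with 10 µM ATP; % is scaled to controls: 0 for no effect and ±100 for the full control effect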); conditions: JNK3 lysate, c-Jun phosphorylation; series mostly up to 57.1 µM
Summary of the method: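 JNK3 came from HepG2 lysates pre-activated with IL-1beta and TNF-alpha and phosphorylated biotinylated GST-cJun (1-79) at 10 uM ATP, pH 7.6, room temperature. Compounds were titrated. AlphaScreen signal used anti-phospho-cJun (Ser73) antibody.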

[4] = qHTS Assay for Lipid Storage Modulators (AID 1519; calls by dose curve; as to activity change, negative = inhibition: % is scaled to controls: 0 for no effect and ±100 for the full control effect); conditions: Drosophila S3 cells, BODIPY lipid droplet/cell ratio, laser cytometry, cells loaded with oleic acid
Summary of the method: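 Cells seeded at 5,000 per well were treated with compounds over a concentration series and loaded with oleic acid (400 uM, as added). Lipid droplet fluorescence (488 nm excitation, 500-530 nm channel) was read by laser-scanning cytometry and normalized to 20 uM Triacsin C.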

[5] = molecular target: Ubiquitin carboxyl-terminal hydrolase 1 (Homo sapiens) (UniProt O94782); test: Inhibitors of USP1/UAF1: Pilot qHTS (AID 504865); conditions: purified USP1/UAF1, Ub-rhodamine cleavage fluorescence; series mostly up to 114 µM;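 also: rhodamine fluorescence freed from ubiquitin-rhodamine substrate followed over time; top concentration of the series differs between compounds; % is scaled to controls: 0 for no effect and ±100 for the full control effect; nearly all actives have a fitted effect of over 35% in size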
Summary of the method: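 In 50mM HEPES pH 7.8 containing 0.5mM EDTA, 1mM TCEP, 0.1 mg/ml BSA and 0.01% Tween-20, 1nM USP1/UAF1 is exposed to compound for 15 min, then Ub-Rho (150nM final) is added and fluorescence is read over time.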

[6] = molecular target: DNA dC->dU-editing enzyme APOBEC-3G (Homo sapiens) (UniProt Q9HC16); test: qHTS for inhibitors of Vif-A3G interactions: Validation (AID 588379); conditions: Vif-A3G protein interaction assay; series mostly up to 46.1 µM; also: 0% is about no effect
Summary of the method: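 HeLa cells stably expressing Vif and A3G-eYFP, 700 cells/well, incubated overnight at 37 deg C, then exposed to compound overnight at 37 deg C. Inhibition of Vif-mediated degradation read as increased yellow fluorescence (Ex 488/Em 500-530) by laser-scanning cytometry.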

[7] = tested on: Zika virus NS2B-NS3 protease; test: Primary screen GU AMC qHTS for Zika virus inhibitors (AID 1347154); conditions: Zika NS2B-NS3 unlinked protease, AMC fluorogenic substrate; series mostly up to 54.1 µM;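 also: 0% = no-inhibitor control and -100% = no-enzyme control; nearly all actives have a fitted effect of over 70% in size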
Summary of the method: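 Unlinked Zika NS2B hydrophilic domain/NS3 protease domain noncovalent complex (25 nM final) in 10 mM Tris-HCl pH 8.0, 0.01% Tween 20, with AMC peptide substrate. Fluorescence (ex 340, em 450 nm) change over 15 min, room temperature; percent inhibition fitted to 4-parameter Hill equation.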

[8] = HPAF-II Cancer Cell Toxicity qHTS against the NCATS CANVASS Library (AID 1347346); conditions: HPAF-II viability, CellTiter-Glo ATP luminescence, 72 h; series mostly up to 38.3 µM; also: nearly all actives have a fitted effect of over 55% in size; also: potency is read from the fitted curve at half-maximal effect
Summary of the method: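 Cytotoxicity in HPAF-II pancreatic cancer cells: 72 h treatment across 11 concentrations, ATP-based CellTiter-Glo luminescence endpoint.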

[9] = OV-SAHO Cancer Cell Toxicity qHTS against the NCATS CANVASS Library (AID 1347348); conditions: OV-SAHO viability, CellTiter-Glo luminescence, 72 h; series mostly up to 38.3 µM; also: nearly all actives have a fitted effect of over 55% in size; also: potency is read from the fitted curve at half-maximal effect
Summary of the method: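 1000 cells/well seeded and rested 4 h at 37 °C before pin transfer of compounds in an 11-pnt series. Exposure 72 h at 37 °C/5% CO2; viability by CellTiter-Glo luminescence after 15 min at room temperature.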

[10] = COV-362 Cancer Cell Toxicity qHTS against the NCATS CANVASS Library (AID 1347352); conditions: COV-362 viability, CellTiter-Glo luminescence, 72 h; series mostly up to 38.3 µM; also: potency is read from the fitted curve at half-maximal effect
Summary of the method: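 qHTS cytotoxicity: compounds tested in 11 concentrations on 1000 seeded cells per well over 72 h; bortezomib served as control; signal from CellTiter-Glo luminescence.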

[11] = HEK293 24hr Apoptosis Induction qHTS against the NCATS CANVASS Library (AID 1347359); conditions: HEK293 caspase-3/7 activation, Caspase-Glo luminescence; series mostly up to 46.1 µM; also: 0% is about no effect
Summary of the method: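 HEK293 cells (500/well, DMEM + 10% FBS) were exposed to compounds in an 11-point series for 24 hours at 37 degrees C, then caspase-3/7 activity was read by Caspase-Glo DEVD luciferase luminescence after 15 min.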

[12] = HEK293 12hr Apoptosis Induction qHTS against the NCATS CANVASS Library (AID 1347361); conditions: HEK293 caspase-3/7 Caspase-Glo luminescence; series mostly up to 46.1 µM; also: 0% is about no effect
Summary of the method: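 Cells are seeded, dosed with an 11-point compound series and incubated 12 hours. Caspase-3/7 activity is detected by luminescent DEVD-substrate reagent after 15 minutes at room temperature.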

[13] = tested on: NAD(P)H diaphorase (Clostridium kluyveri); test: Diaphorse counterscreen qHTS: Assay Interference Panel against the NCATS CANVASS Library (AID 1347362); conditions: Diaphorase enzyme, resazurin to resorufin fluorescence; series mostly up to 57.5 µM; also: 0% is about no effect
Summary of the method: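 Clostridium kluyveri diaphorase in PBS with 0.01% Tween-20 was preincubated 15 min at room temperature in the dark with compounds (11-point series). Resorufin fluorescence (ex 525/20, em 598/25) was read 5 min after adding resazurin/NADH.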

[14] = molecular target: Luciferin 4-monooxygenase (Photinus pyralis) (UniProt P08659); test: Firefly luciferase counterscreen qHTS: Assay Interference Panel against the NCATS CANVASS Library (AID 1347363); conditions: purified firefly luciferase, luminescence inhibition, 5 min; series mostly up to 57.5 µM; also: 0% is about no effect
Summary of the method: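 Purified P. pyralis luciferase was added to compounds (11-point series) preincubated 15 min at room temperature with substrate containing 0.013 mM D-luciferin and 0.013 mM ATP; luminescence was read after 5 min.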

[15] = KB-3-1 Cancer Cell Toxicity qHTS against the NCATS CANVASS Library (AID 1347366); conditions: KB-3-1 viability, CellTiter-Glo luminescence, 72 h; series mostly up to 46.1 µM; also: nearly all actives have a fitted effect of over 75% in size; also: potency is read from the fitted curve at half-maximal effect
Summary of the method: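 Luminescence from CellTiter-Glo (10 min, room temperature) measured KB-3-1 viability after 72 hr compound exposure at 37C. Cells were seeded at 500/well and tested in an 11-point series.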

[16] = molecular target: Nuclear receptor subfamily 1 group I member 3 (Homo sapiens) (UniProt Q14994); test: qHTS for Constitutive Androstane Receptor (CAR) Agonist screened against the NCATS CANVASS Library (AID 1347373); conditions: HepG2-hCAR-CYP2B6 luciferase reporter, ONE-Glo luminescence; series mostly up to 46.1 µM;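 also: every well also contained 1.5 µM PK11195 alongside the test compound; 0% is about no effect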
Summary of the method: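 CAR agonism is scored as CYP2B6-promoter luciferase induction in a double-stable transfected HepG2 line, where 1.5uM PK11195 is included in each well. Compounds were tested over a 24hr exposure.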

[17] = measured here: cell count channel max response
[18] = measured here: lipid channel max response

Sequence of Ubiquitin carboxyl-terminal hydrolase 1 (Homo sapiens) (O94782 whole entry, looked up): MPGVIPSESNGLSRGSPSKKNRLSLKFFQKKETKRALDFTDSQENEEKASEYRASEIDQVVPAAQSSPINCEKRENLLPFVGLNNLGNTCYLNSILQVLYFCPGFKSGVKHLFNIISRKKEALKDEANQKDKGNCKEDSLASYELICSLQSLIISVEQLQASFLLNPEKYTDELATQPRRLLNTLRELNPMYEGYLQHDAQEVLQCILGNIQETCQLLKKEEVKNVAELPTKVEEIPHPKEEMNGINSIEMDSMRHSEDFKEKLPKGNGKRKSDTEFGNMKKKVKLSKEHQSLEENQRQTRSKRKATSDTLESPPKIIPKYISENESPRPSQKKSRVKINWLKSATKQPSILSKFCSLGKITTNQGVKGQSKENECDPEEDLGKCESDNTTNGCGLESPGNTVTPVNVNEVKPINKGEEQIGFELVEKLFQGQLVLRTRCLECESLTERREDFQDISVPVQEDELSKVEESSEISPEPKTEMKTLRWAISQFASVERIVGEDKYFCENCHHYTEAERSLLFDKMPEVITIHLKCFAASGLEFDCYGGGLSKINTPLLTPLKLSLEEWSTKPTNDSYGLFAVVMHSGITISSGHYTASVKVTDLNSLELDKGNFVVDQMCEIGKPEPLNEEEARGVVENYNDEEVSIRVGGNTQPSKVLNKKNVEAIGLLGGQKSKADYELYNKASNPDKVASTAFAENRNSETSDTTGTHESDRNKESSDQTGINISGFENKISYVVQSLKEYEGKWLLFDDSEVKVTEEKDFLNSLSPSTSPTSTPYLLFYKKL
Sequence of Nuclear receptor subfamily 1 group I member 3 (Homo sapiens) (Q14994 whole entry, looked up): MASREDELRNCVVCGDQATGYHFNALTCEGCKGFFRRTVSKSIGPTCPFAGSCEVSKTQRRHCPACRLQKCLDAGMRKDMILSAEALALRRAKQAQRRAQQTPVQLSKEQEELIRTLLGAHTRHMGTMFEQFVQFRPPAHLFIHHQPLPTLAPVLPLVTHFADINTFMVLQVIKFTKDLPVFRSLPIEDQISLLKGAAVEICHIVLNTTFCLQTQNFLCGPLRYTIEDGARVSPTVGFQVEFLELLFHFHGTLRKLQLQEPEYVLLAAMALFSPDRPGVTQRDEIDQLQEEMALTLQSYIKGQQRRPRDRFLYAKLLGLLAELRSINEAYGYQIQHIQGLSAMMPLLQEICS
Sequence of DNA dC->dU-editing enzyme APOBEC-3G (Homo sapiens) (Q9HC16 whole entry, looked up): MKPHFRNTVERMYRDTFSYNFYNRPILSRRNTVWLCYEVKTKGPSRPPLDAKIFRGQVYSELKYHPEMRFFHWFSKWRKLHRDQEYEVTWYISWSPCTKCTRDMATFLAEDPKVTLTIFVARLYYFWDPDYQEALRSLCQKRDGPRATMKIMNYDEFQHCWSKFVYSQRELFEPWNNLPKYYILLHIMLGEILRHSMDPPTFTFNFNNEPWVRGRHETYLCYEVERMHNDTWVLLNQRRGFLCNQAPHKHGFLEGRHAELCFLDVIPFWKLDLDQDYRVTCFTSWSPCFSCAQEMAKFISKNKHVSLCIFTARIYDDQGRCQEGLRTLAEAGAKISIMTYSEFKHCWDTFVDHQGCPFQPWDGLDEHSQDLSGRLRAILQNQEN
Sequence of Luciferin 4-monooxygenase (Photinus pyralis) (P08659 whole entry, looked up): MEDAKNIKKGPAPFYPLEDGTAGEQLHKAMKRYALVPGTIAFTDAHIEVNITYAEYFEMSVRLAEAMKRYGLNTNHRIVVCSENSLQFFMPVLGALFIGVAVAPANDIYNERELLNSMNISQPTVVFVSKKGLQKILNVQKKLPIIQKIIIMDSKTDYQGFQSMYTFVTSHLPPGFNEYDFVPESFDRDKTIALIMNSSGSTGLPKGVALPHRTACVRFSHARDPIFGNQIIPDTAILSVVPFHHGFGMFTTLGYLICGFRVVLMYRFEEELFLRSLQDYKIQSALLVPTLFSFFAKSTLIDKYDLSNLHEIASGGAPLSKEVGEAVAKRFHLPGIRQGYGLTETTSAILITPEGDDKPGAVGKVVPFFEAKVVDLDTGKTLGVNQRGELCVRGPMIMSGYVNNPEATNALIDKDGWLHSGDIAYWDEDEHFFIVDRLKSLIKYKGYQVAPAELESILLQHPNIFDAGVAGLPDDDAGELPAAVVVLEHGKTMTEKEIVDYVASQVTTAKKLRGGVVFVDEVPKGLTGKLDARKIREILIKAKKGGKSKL
Sequence of Glucocorticoid receptor (Homo sapiens) (P04150 whole entry, looked up, the tested form may be a part): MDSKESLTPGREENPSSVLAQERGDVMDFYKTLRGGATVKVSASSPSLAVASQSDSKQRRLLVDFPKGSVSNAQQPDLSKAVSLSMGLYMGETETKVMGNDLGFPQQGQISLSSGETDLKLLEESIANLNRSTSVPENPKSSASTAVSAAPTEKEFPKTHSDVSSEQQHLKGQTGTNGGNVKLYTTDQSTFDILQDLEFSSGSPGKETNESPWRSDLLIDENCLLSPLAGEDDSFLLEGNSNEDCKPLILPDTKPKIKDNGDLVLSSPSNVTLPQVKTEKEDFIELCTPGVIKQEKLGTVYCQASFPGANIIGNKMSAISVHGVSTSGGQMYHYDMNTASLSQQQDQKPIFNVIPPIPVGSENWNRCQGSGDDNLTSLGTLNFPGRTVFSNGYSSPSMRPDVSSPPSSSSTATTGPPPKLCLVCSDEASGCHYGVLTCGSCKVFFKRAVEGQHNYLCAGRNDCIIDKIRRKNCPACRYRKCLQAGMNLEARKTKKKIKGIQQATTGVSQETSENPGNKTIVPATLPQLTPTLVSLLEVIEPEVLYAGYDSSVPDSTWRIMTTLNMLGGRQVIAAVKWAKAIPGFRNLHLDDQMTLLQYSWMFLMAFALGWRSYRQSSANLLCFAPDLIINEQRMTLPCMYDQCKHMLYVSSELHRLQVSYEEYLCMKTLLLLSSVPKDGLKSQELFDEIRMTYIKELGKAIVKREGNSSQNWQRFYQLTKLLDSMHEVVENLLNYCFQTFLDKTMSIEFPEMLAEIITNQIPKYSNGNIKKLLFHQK

N[C@H](Cc1o[nH]c(=O)c1Cl)C(=O)O
4.55%: max response [4, 17]
4.87%: max response [4, 18]
inactive: Potency [1] > 46 µM | Potency [2] > 46 µM | outcome [3] | activity change, negative = inhibition ([4]; at 57.5 µM (top of the series)) -0.357% | Potency [5] | Potency [6] | Potency [7]

CN[C@@H]1C[C@H](c2ccc(Cl)c(Cl)c2)c2ccccc21
inactive: Potency [1] > 46 µM | Potency [2] > 46 µM | Potency [6] | Potency [7]

Cc1o[nH]c(=O)c1C[C@@H](N)C(=O)O
inactive: Potency [1] > 46 µM | Potency [2] > 46 µM | outcome [3] | activity change, negative = inhibition ([4]; at 57.5 µM (top of the series)) -2.31% | Potency [6] | Potency [7]
0.175%: max response [4, 18]
-0.22%: max response [4, 17]

NC[C@@H](CC(=O)O)c1ccc(Cl)cc1
inactive: Potency [1] > 20.6 µM and > 46 µM | Potency [2] > 20.6 µM and > 46 µM | outcome [3] | activity change, negative = inhibition ([4]; at 25.7 µM (top of the series)) 0.101% | Potency [6] | Potency [7]
11.7%: max response [4, 17]
10.6%: max response [4, 18]

N[C@@H](Cn1ccc(=O)n(Cc2ccc(C(=O)O)cc2)c1=O)C(=O)O
inactive: Potency [1] > 46 µM | Potency [2] > 46 µM | outcome [3] | activity change, negative = inhibition ([4]; at 57.5 µM (top of the series)) 0.903% | Potency [5] | Potency [6] | Potency [7]
-1.53%: max response [4, 17]
-1.3%: max response [4, 18]

C=CCN1CC[C@@]23c4c5ccc(O)c4O[C@H]2/C(=N\N=C2/CC[C@@]4(O)[C@H]6Cc7ccc(O)c8c7[C@@]4(CCN6CC=C)[C@@H]2O8)CC[C@]3(O)[C@@H]1C5
inactive: Potency [1] > 46 µM | Potency [2] > 46 µM | outcome [3] | Potency [5] | Potency [6] | Potency [7]

CC(C)(O)[C@@H]1[C@H]2OC(=O)[C@@H]1[C@]1(O)C[C@H]3O[C@]34C(=O)O[C@H]2[C@@]14C (tested in a mixture with another compound)
inactive: Potency [1] > 46 µM | Potency [2] > 46 µM | Potency [5] | Potency [6] | Potency [7]

CNCCc1ccc(O)cc1
inactive: Potency [8] | Potency [9] | Potency [10] | Potency [11] | Potency [12] | outcome [13] | outcome [14] | Potency [15] | outcome [16]

CC1=CC2CC[C@@H]3[C@@H](C)C[C@H](C)[C@@H](C1)N23 (stereo partly drawn)
inactive: Potency [8] | Potency [9] | Potency [10] | Potency [11] | Potency [12] | outcome [13] | outcome [14] | Potency [15] | outcome [16]

CC1=CC(=O)C2=C(C)C[C@H](O)[C@@H]3[C@H](OC(=O)[C@@H]3C)[C@@H]12
inactive: Potency [8] | Potency [9] | Potency [10] | Potency [11] | Potency [12] | outcome [13] | outcome [14] | Potency [15] | outcome [16]

CO[C@@H](/C=C/CC/C=C/C(=O)O)[C@@H](O)[C@H](C)/C=C(\C)[C@@H](O)[C@H](C)C(=O)CCCC1CC(=O)NC(=O)C1
inactive: Potency [8] | Potency [9] | Potency [10] | Potency [11] | Potency [12] | outcome [13] | outcome [14] | Potency [15] | outcome [16]

CCC[C@H]1CC[C@H]2[C@H](C)CCC[C@H]2N1
inactive: Potency [8] | Potency [9] | Potency [10] | Potency [11] | Potency [12] | outcome [13] | outcome [14] | Potency [15] | outcome [16]

CN1CC[C@@H]2CN3CCc4cccc(c43)[C@H]2C1
inactive: Potency [1] > 46 µM | Potency [2] > 46 µM | outcome [3] | Potency [5] | Potency [6] | Potency [7]

O=C(O)c1ccccc1-c1c2cc(Br)c(=O)cc-2oc2[c]([Hg])c(O)c(Br)cc12
inactive: Potency [2] > 20.6 µM | outcome [3] | Potency [5]

O[C@@H](Cc1ccncc1)C(Cl)(Cl)Cl
inactive: Potency [1] > 46 µM | Potency [2] > 46 µM | outcome [3] | Potency [5] | Potency [6] | Potency [7]

CCCCC[C@@H]1OC(=O)[C@@H](C)N(C)C(=O)[C@H](CCCCC)OC(=O)C(C)N(C)C(=O)[C@H](CCCCC)OC(=O)[C@@H](C)N(C)C(=O)[C@H](CCCCC)OC(=O)C(C)N(C)C1=O (stereo partly drawn)
active: Potency [8] 6.68 µM | Potency [9] 3.34 µM | Potency [10] 9.41 µM | Potency [15] 9.35 µM
inactive: Potency [11] | Potency [12] | outcome [13] | outcome [14] | outcome [16]

CO[C@@H](/C=C/CC/C=C/C(=O)O)[C@@H](O)[C@H](C)[C@@H](O)/C(C)=C/[C@H](C)C(=O)CCCC1CC(=O)NC(=O)C1
inactive: Potency [8] | Potency [9] | Potency [10] | Potency [11] | Potency [12] | outcome [13] | outcome [14] | Potency [15] | outcome [16]

CC(C)(C)NC[C@@H](O)COc1cccc2[nH]c(C#N)cc12
inactive: Potency [1] > 46 µM | Potency [2] > 46 µM | outcome [3] | Potency [5] | Potency [6] | Potency [7]
